Assay results: PubChem BioAssay AID1159580 (chemical genetic matrix, 2015)
Screen size: about 5,500 compounds; about 2,000 (36%) were called active. About 18% were inconclusive and are not listed. Rule as the data show it: active = normalized growth mostly below about 0.91 (no sharp cut-off); inconclusive = no clear call, values can overlap the other calls; inactive = mostly above about 0.92. The list shows a part of the results.

Experiment: chemical genetic growth profiling, strain panel (AID 1159580);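 also: tested at 20 µM; growth read once vehicle control cultures reached saturation at 30 °C; 1 = growth at the plate median or of vehicle wells; lower values mean less growth of the strain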
Conditions: S. cerevisiae deletion strains, growth OD

Measured: normalized growth

C[N+]1(C)C[C@H](O)[C@H](C(=O)[O-])C1
inactive: locus YAL013W, strain DEP1, hits give low values 1.01 | locus YAL021C, strain ccr4, hits give low values 0.996 | locus YAL026C, strain drs2, hits give low values 1.03 | locus YAL030W, strain snc1, hits give low values 1.01 | locus YBL061C, strain skt5, hits give low values 1.01 | locus YBR009C, strain hhf1, hits give low values 1.05 | locus YBR021W, strain FUR4, hits give low values 1.01 | locus YBR023C, strain chs3, hits give low values 1.02 | locus YBR171W, strain sec66, hits give low values 1.03 | locus YBR229C, strain ROT2, hits give low values 1.01 | locus YBR231C, strain swc5, hits give low values 1.02 | locus YBR279W, strain paf1, hits give low values 1.01 | locus YCL011C, strain gbp2, hits give low values 1.02 | locus YCL016C, strain dcc1, hits give low values 1.02 | locus YCL029C, strain bik1, hits give low values 0.996 | locus YCL061C, strain MRC1, hits give low values 1.02 | locus YCL069W, strain vba3, hits give low values 1.01 | locus YCR088W, strain abp1, hits give low values 1.01 | locus YDL005C, strain med2, hits give low values 1.01 | locus YDL035C, strain GPR1, hits give low values 1.01 | locus YDL040C, strain nat1, hits give low values 1.01 | locus YDL074C, strain BRE1, hits give low values 1.02 | locus YDL101C, strain DUN1, hits give low values 1.02 | locus YDL134C, strain PPH21, hits give low values 1.01 | locus YDL185W, strain tfp1, hits give low values 0.995 | locus YDL192W, strain arf1, hits give low values 1 | locus YDR001C, strain nth1, hits give low values 1.01 | locus YDR069C, strain doa4, hits give low values 1.03 | locus YDR101C, strain arx1, hits give low values 0.988 | locus YDR137W, strain rgp1, hits give low values 1.01 | locus YDR150W, strain NUM1, hits give low values 1.01 | locus YDR159W, strain sac3, hits give low values 1.02 | locus YDR162C, strain NBP2, hits give low values 1.01 | locus YDR195W, strain ref2 1.03 | locus YDR297W, strain sur2, hits give low values 1.01 | locus YDR318W, strain mcm21, hits give low values 1.01 | locus YDR334W, strain swr1, hits give low values 1.02 | locus YDR335W, strain msn5, hits give low values 1.01 | locus YDR388W, hits give low values 1.01 | locus YDR392W, strain spt3, hits give low values 0.996 | locus YDR502C, strain sam2, hits give low values 0.994 | locus YEL003W, strain gim4, hits give low values 1.02 | locus YEL037C, strain rad23, hits give low values 1.01 | locus YEL061C, strain CIN8 (second series), hits give low values 1.01 | locus YEL061C, strain CIN8, hits give low values 1 | locus YER015W, strain faa2, hits give low values 1.01 | locus YER016W, strain bim1, hits give low values 1.01 | locus YER110C, hits give low values 0.992 | locus YER111C, strain swi4, hits give low values 1.02 | locus YER155C, strain BEM2 (second series), hits give low values 1.05 | locus YER155C, strain BEM2, hits give low values 1 | locus YER167W, strain BCK2, hits give low values 1.01 | locus YFR010W, strain ubp6, hits give low values 1.02 | locus YGL078C, strain dbp3, hits give low values 0.999 | locus YGL086W, strain mad1, hits give low values 0.968 | locus YGL167C, strain pmr1, hits give low values 1.02 | locus YGL173C, strain kem1, hits give low values 1.02 | locus YGL227W, strain vid30, hits give low values 1.01 | locus YGL240W, strain doc1, hits give low values 1.04 | locus YGL248W, strain PDE1, hits give low values 1.01 | locus YGL253W, strain hxk2, hits give low values 1.03 | locus YGR078C, strain PAC10, hits give low values 1.01 | locus YGR135W, strain pre9, hits give low values 1 | locus YGR229C, strain SMI1, hits give low values 1.01 | locus YGR252W, strain gcn5, hits give low values 0.992 | locus YHR013C, strain ard1, hits give low values 0.999 | locus YHR027C, strain rpn1, hits give low values 1.01 | locus YHR030C, strain SLT2, hits give low values 1.01 | locus YHR079C, strain IRE1 (second series), hits give low values 1 | locus YHR094C, strain hxt1, hits give low values 0.993 | locus YHR129C, strain ARP1, hits give low values 1.01 | locus YHR142W, strain chs7, hits give low values 0.98 | locus YHR200W, strain rpn10, hits give low values 0.995 | locus YIL066C, strain RNR3, hits give low values 1.01 | locus YIL073C, strain SPO22, hits give low values 1.1 | locus YIL125W, strain kgd1, hits give low values 0.996 | locus YIR030C, strain dcg1, hits give low values 0.995 | locus YJL092W, strain hpr5, hits give low values 1.01 | locus YJL095W, strain BCK1 (second series), hits give low values 1.01 | locus YJL095W, strain BCK1, hits give low values 1.01 | locus YJL115W, strain asf1, hits give low values 1.02 | locus YJL129C, strain trk1, hits give low values 1.01 | locus YJL134W, strain LCB3, hits give low values 1 | locus YJL154C, strain vps35, hits give low values 1.01 | locus YJL164C, strain tpk1, hits give low values 1.01 | locus YJL166W, strain qcr8, hits give low values 1.01 | locus YJL168C, strain set2, hits give low values 1 | locus YJL187C, strain SWE1 (second series), hits give low values 1.02 | locus YJL187C, strain SWE1, hits give low values 1.01
